Among the test systems are NCI-H23 lung; NCI-H226 lung; NCI-H322M lung; HOP-62 NSCLC; NCI-H460 lung; HOP-92 NSCLC; NCI-H522 lung; A549/ATCC NSCLC; 786-0 renal; COLO 205 colon; DU-145 prostate; K-562 leukemia; MALME-3M melanoma; MDA-MB-231 breast; SF-268 CNS; SF-295 CNS; SF-539 CNS; UACC-257 melanoma; RXF 393 renal.
Common to all, as to test: NCI-60 one-dose screen, 48 h (100 = growth as untreated, 0 = no growth, -100 = all killed)
Holding throughout (conditions): 10 µM unless noted

Each structure is given as a SMILES string. About 83,000 compounds went through this panel and 20% of them were active in at least one assay; those are over-represented in the sample as a whole.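 Single-dose data. Exposure time 48 hours. Values below 10 considered active.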 Values without a mark were called inactive. The source made the active and inactive calls.

This is an account of results in PubChem BioAssay (NCI).

For `O=C(CCc1nc(-c2cccc(Cl)c2)no1)Nc1ccccn1`, the growth with NCI-H23 lung is 89.2%; in the experiment with NCI-H226 lung, 89.8%; with NCI-H322M lung, 108%; in the experiment with HOP-62 NSCLC it was 124%; in the experiment with NCI-H460 lung it was 103%; in the experiment with HOP-92 NSCLC, 82.3%. Further, the growth in the experiment on NCI-H522 lung was 84.5%; in the experiment with A549/ATCC NSCLC it was 111%; in the experiment on 786-0 renal, 96.3%; with COLO 205 colon, 117%; with DU-145 prostate, 109%; in the experiment with K-562 leukemia, 87.5%. For the same compound, the growth was 91.7% with MALME-3M melanoma; 95.6% in the experiment on MDA-MB-231 breast; 104% in the experiment on SF-268 CNS; 94% in the experiment on SF-295 CNS; 96.6% in the experiment with SF-539 CNS; 114% in the experiment with UACC-257 melanoma.

As for `Cc1nc(Nc2ccc(N)cc2)c2ccccc2n1`, the growth in the experiment with NCI-H23 lung is 86.8%; in the experiment on NCI-H226 lung it was 97.6%; with NCI-H322M lung, 117%; in the experiment on HOP-62 NSCLC, 104%; in the experiment with NCI-H460 lung, 102%; with HOP-92 NSCLC, 109%. Also, the growth is 80.8% in the experiment on NCI-H522 lung; 103% in the experiment with A549/ATCC NSCLC; 107% with 786-0 renal; 92.2% in the experiment on COLO 205 colon; 117% in the experiment with DU-145 prostate; 74.5% in the experiment on K-562 leukemia. The growth in the experiment with MALME-3M melanoma is 97.6%; in the experiment on MDA-MB-231 breast, 93.9%; in the experiment on SF-268 CNS it was 106%; in the experiment on SF-295 CNS it was 95.8%; in the experiment on SF-539 CNS, 96%; in the experiment with UACC-257 melanoma it was 104%.

On to `COc1ccc(/C=C2\COc3ccc(O)cc3C2=O)cc1OC`, for which the growth in the experiment with NCI-H23 lung was 105%; with NCI-H226 lung it was 97%; with NCI-H322M lung, 90.4%; in the experiment on HOP-62 NSCLC it was 76%; in the experiment with NCI-H460 lung, 67.6%; with HOP-92 NSCLC, 59.1%. The growth in the experiment on NCI-H522 lung was 35.2%; in the experiment with A549/ATCC NSCLC it was 91.2%; with 786-0 renal it was 88.2%; with COLO 205 colon, 93.9%; in the experiment with DU-145 prostate, 65.7%; in the experiment with K-562 leukemia, 8.84% (active). Further, the growth with MALME-3M melanoma is 92.6%; in the experiment on MDA-MB-231 breast, 87.5%; in the experiment on SF-268 CNS it was 93.1%; with SF-295 CNS, 103%; in the experiment on SF-539 CNS, 83.2%; in the experiment on UACC-257 melanoma, 80.2%.

In the case of `Cn1ccnc1C(=O)/C=C/c1ccc(C(=O)Nc2ccc(S(F)(F)(F)(F)F)cc2)cc1`, the growth in the experiment on NCI-H23 lung is 17.8%; with NCI-H226 lung, 43.9%; with NCI-H322M lung it was 15.4%; in the experiment with HOP-62 NSCLC it was 24.4%; with NCI-H460 lung, -4.08% (active); in the experiment on HOP-92 NSCLC it was 95.8%. In addition, the growth is 42.9% with NCI-H522 lung; 31.5% with A549/ATCC NSCLC; 15.9% with 786-0 renal; 9.14% (active) in the experiment on COLO 205 colon; 15.6% with DU-145 prostate; 2.18% (active) in the experiment on K-562 leukemia. In addition, the growth is 59.6% in the experiment on MALME-3M melanoma; 22.4% with MDA-MB-231 breast; 15.3% in the experiment on SF-268 CNS; 32.7% in the experiment on SF-295 CNS; -37.1% (active) in the experiment with SF-539 CNS; 42.4% in the experiment on UACC-257 melanoma.

Consider `O=c1[nH]nc(-c2ccc(Cl)cc2)cc1Cc1ccccc1`, for which the growth in the experiment with NCI-H23 lung is 92.3%; in the experiment on NCI-H226 lung, 79.9%; in the experiment with NCI-H322M lung it was 155%; in the experiment on HOP-62 NSCLC, 90.5%; in the experiment with NCI-H460 lung, 104%; with HOP-92 NSCLC it was 86.2%. Also, the growth with NCI-H522 lung was 35%; in the experiment on A549/ATCC NSCLC, 42.1%; in the experiment with 786-0 renal it was 96.9%; in the experiment with COLO 205 colon it was 116%; with DU-145 prostate, 104%; with K-562 leukemia it was 79%. The growth in the experiment on MDA-MB-231 breast is 79.5%; with RXF 393 renal, 3.35% (active); in the experiment with SF-268 CNS, 99.4%; in the experiment on SF-295 CNS it was 89.6%; with SF-539 CNS, 65.2%; in the experiment with UACC-257 melanoma, 84.3%.

As to `Cc1nc(-c2ccccc2)cc2c(O)c(C(=O)N/N=C/c3ccc(N(C)C)cc3)[nH]c(=O)c12`, the growth is 78.1% in the experiment with NCI-H23 lung; 107% with NCI-H226 lung; 90.5% in the experiment on NCI-H322M lung; 77.3% with HOP-62 NSCLC; 94.9% with NCI-H460 lung; 32% in the experiment on HOP-92 NSCLC. Besides, the growth was 72.7% with NCI-H522 lung; 40.5% in the experiment on A549/ATCC NSCLC; 79.2% with 786-0 renal; 109% in the experiment with COLO 205 colon; 75.1% in the experiment on DU-145 prostate; 62.6% in the experiment with K-562 leukemia. The growth with MALME-3M melanoma is 98.2%; in the experiment with MDA-MB-231 breast, 71.7%; in the experiment on SF-268 CNS it was 81.7%; in the experiment with SF-295 CNS it was 94.1%; with SF-539 CNS it was 69.7%; in the experiment with UACC-257 melanoma, 106%.

Regarding `O=C1C=CC(=Nc2cc(Br)c(O)c(Br)c2)C=C1`, the growth with NCI-H23 lung was 78.1%; in the experiment on NCI-H226 lung it was 93.9%; in the experiment on NCI-H322M lung, 105%; in the experiment on HOP-62 NSCLC it was 82.1%; in the experiment with NCI-H460 lung, 109%; with HOP-92 NSCLC, 29.5%. Besides, the growth is -14.6% (active) in the experiment on NCI-H522 lung; 118% in the experiment on A549/ATCC NSCLC; 70.2% with 786-0 renal; 113% in the experiment with COLO 205 colon; 102% in the experiment on DU-145 prostate; 12.6% in the experiment on K-562 leukemia. The growth was 70.2% with MALME-3M melanoma; 72.6% with MDA-MB-231 breast; 82.7% in the experiment on SF-268 CNS; 101% in the experiment on SF-295 CNS; 86.4% with SF-539 CNS; 90.9% in the experiment with UACC-257 melanoma.

For `C=C1C(=O)O[C@H]2[C@H]1CC/C(COC(=O)/C=C\C(=O)NCc1ccc(Cn3c(=O)sn(CCCC)c3=O)cc1)=C\CC[C@@]1(C)O[C@@H]21`, the growth in the experiment on NCI-H23 lung was -61.4% (active); in the experiment with NCI-H226 lung it was -70.4% (active); in the experiment with NCI-H322M lung, 35.4%; with HOP-62 NSCLC, -35.7% (active); in the experiment with NCI-H460 lung, -54.3% (active); in the experiment with HOP-92 NSCLC, -67.7% (active). For the same compound, the growth with NCI-H522 lung was -44.5% (active); with A549/ATCC NSCLC it was 0.708% (active); in the experiment on 786-0 renal it was -76.8% (active); with COLO 205 colon it was -51.2% (active); with DU-145 prostate, -95.5% (active); in the experiment on K-562 leukemia it was 0.287% (active). Moreover, the growth in the experiment with MALME-3M melanoma is -93.3% (active); in the experiment on MDA-MB-231 breast, -84.4% (active); with SF-268 CNS, -64.4% (active); in the experiment with SF-295 CNS, 65.1%; with SF-539 CNS, -98.9% (active); in the experiment with UACC-257 melanoma, -52.8% (active).
